Test results: PubChem BioAssay AID748 (Sanford-Burnham Center for Chemical Genomics, 2007)
The whole screen tested about 96,000 compounds, of which about 100 (0.1%) were called active.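 Rule for the calls: active = displacement above 50% at 20 µM plus a fluorescence interference ratio under 1.5; inactive = the rest.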 Many of the other results were omitted from the sample, so actives are more common in it than they were. Potency and affinity values are given separately.

Each compound was assayed against Bcl-2-like protein 10 (Homo sapiens) (UniProt Q9HD36) (assay: displacers of TR3 peptide from Bcl-B, primary screen, selectivity assay for Bfl-1 inhibitor project, biochemical, fluorescence polarization, FITC-TR3 peptide (AID 748;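 note: plate controls were wells without compound for no effect and wells lacking Bcl-B protein for full effect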)). Settings: FP displacement of FITC-TR3 peptide from Bcl-B; at 20 µM; hits give high values.

displacement, inactive:
CCN1CCN(c2cc(C)c3cc(NC(=O)c4cccnc4Cl)ccc3n2)CC1 25.4%
CCOc1cc(C(=O)OCC(=O)NCc2ccco2)cc(OCC)c1OCC 33.3%
CSc1ccc(S(=O)(=O)Nc2ccc3c4c(cccc24)CC3)cc1 0.8%
Cc1ccsc1/C=N/n1cnc2sc(C)c(C)c2c1=O -9.7%
Cc1ccc2cc(C3C(C#N)=C(N)Oc4c3ccc3cccnc43)c(=O)[nH]c2c1 (stereo not given) 5.4%
COc1ccc(C(=O)CCC(=O)N2CCN(c3ccc(N4CCOCC4)nn3)CC2)cc1 4.3%
O=C(CCc1ccccc1)OCCN1CCOCC1 5.9%
COCCn1c(=S)[nH]c2cc(OC)c(OC)cc2c1=O 3%
NC(=O)c1cc(Cc2ccccc2)sc1NC(=O)c1ccco1 0%
COc1cc(NC(=O)C2CCCCC2)c2ncccc2c1 -2.9%
Cc1ccc(C=C2C(=O)c3ccccc3C2=O)s1 4.7%
O=C(Cc1ccc(Cl)cc1)Nc1ccc(N2CCCC2)cc1 -84%
CCOC(=O)C1CCN(Cc2nc3ccccc3c(=O)n2-c2ccc(F)cc2)CC1 -6.2%
Cc1cccc(-n2nnc(C(=O)NCc3ccc4c(c3)OCO4)c2N)c1 -4.7%
COc1cc(C2N(c3ccccn3)C(=O)C3CCCN32)cc(OC)c1OC (stereo not given) 6.8%
Cc1cccc(NC(=O)CSc2nnc(-c3ccco3)c(-c3ccco3)n2)c1C 37.3%
NC(=O)NC(CC(=O)OCC(=O)NC(=O)NCc1ccco1)c1ccc(Cl)cc1 (stereo not given) 0.6%
Cc1ccc2c(Cl)cc(Cl)c(OCC(=O)NC(=O)NCc3ccco3)c2n1 -8%
Cn1c(C(C#N)C(=O)c2sc3ccccc3c2Cl)nc2ccccc21 (stereo not given) -2.9%
COc1ccc(Nc2nc(N3CCCCC3)c3ccccc3n2)cc1 6.9%
CCOCCCNC(=O)C1CCN(C(=O)N(C)C)CC1 3.4%
O=C(Nc1ccc2c(c1)OCO2)c1cnn2c(C(F)(F)F)cc(-c3ccco3)nc12 10.1%
Cc1ccc(-c2csc(N3N=C(c4ccccc4)/C(=C\c4ccc(N(C)C)cc4)C3=O)n2)cc1 -1.8%
Cc1cccc(Nc2nc(N)nc(CN3CCN(Cc4ccc5c(c4)OCO5)CC3)n2)c1 -2.8%
CCCOP(=O)(OCCC)C(Nc1ccc(C(C)C)cc1)c1ccc([N+](=O)[O-])cc1 (stereo not given) 13.7%
C/C(N)=C(/C#N)C(=O)COC(=O)CSc1ccc2ccccc2c1 -15.4%
CCOC(=O)CCc1c(C)nc2cc(-c3ccccc3OC)[nH]n2c1=O 4%
Cc1cc(=S)cc(C)n1CCCn1ccnc1 -6.1%
CCCN(CCC)C(=O)Cn1c(=O)n(CCC(=O)NCCc2ccccc2)c(=O)c2ccccc21 1.2%
CCN(CC)S(=O)(=O)c1cc(C(=O)Nc2ccc(Cl)cn2)ccc1C -1.9%
Cn1c(=O)[nH]c(=O)c2c1nc(Br)n2CC(O)c1ccccc1 (stereo not given) 6.4%
CCCc1nnc(NC(=O)CCC(=O)N2CCN(CCOc3ccc(C)cc3)CC2)s1 1.6%
Cc1ccc(/C=N/NC(=O)c2cccs2)cc1[N+](=O)[O-] -1.9%
CC1CCN(C(=O)c2ccc3c(c2NCCO)C(=O)c2ccccc2C3=O)CC1 27.9%
CCOC(=O)c1ccc(NC(=O)CSc2nnc(CNC(=O)c3ccccc3F)o2)cc1 0%
COc1ccc(CNC(=O)c2noc3c2CCCC3)cc1 -8.9%
O=[N+]([O-])c1ccc(Cl)c(-c2ccc(/C=N/c3c(-c4ccco4)nc4ccccn34)o2)c1 31.7%
CC(C)C1Nc2ccc(S(N)(=O)=O)cc2C2C=CCC21 (stereo not given) 25.6%
CC(C)(C)NC(=O)c1sccc1C(=O)O -1.7%
Cc1ccc(S(=O)(=O)N2CCCCC2)cc1C(=O)Nc1ccc2cn[nH]c2c1 5.9%
COc1ccc2nc(SCC(=O)/C(C#N)=C(\C)N)[nH]c2c1 -14.3%
O=C(COC(=O)CCCN1C(=O)c2ccccc2C1=O)Nc1ncc(Cl)cc1Cl 43.6%
CSCCC(NC(=O)c1ccco1)C(=O)OCC(=O)Nc1ncc(Cl)c(C)c1Cl (stereo not given) 14.7%
Cc1nc2sc3c(c2c(=O)[nH]1)CCC3 -1.1%
COc1ccccc1-c1nnc(NC(=O)C(C)SC2=NCCS2)s1 (stereo not given) -10.4%
O=C(O)Cc1coc(-c2ccc(F)cc2)n1 -15.2%
CCN(CC)S(=O)(=O)c1cc(C(=O)O)c(Cl)cc1Cl -5.8%
CCOC(=O)C1CCN(C(C(=O)Nc2ccc3c(c2)OCCO3)c2ccccc2)CC1 (stereo not given) -3.4%
CCOc1ccc(/C=N/NC(=O)COc2ccccc2-c2ccccc2)cc1 9.4%
CC(=O)c1ccc(NC(=O)c2noc3c2CCCCC3)cc1 -0.9%
Cc1cc(NC(=O)COC(=O)C2CCN(S(=O)(=O)c3cccc(Cl)c3Cl)CC2)no1 1.9%
O=C(N/N=C/c1cccc(F)c1)c1cc(-c2ccco2)nc2ccccc12 39.5%
ON=Cc1cccn1-c1ccccc1 3.4%
COc1ccc2nc(COC(=O)c3ccco3)c(C(C)=O)[n+]([O-])c2c1 10.7%
CCOc1ccc(N2C(=O)CC(N3CCN(C4CCc5ccccc5C4)CC3)C2=O)cc1 (stereo not given) 5.4%
COC(=O)CSc1nc2sc3c(c2c(=O)n1C1CCCCC1)CCN(C)C3 -62.9%
O=C1NC(c2ccco2)Nc2ccccc21 (stereo not given) -1.7%
O=c1[nH][nH]c2nc(C(F)(F)F)cc(C(F)(F)F)c12 -9.8%
CCCCOc1ccc(C(=O)Nc2ccc(N3CCN(C)CC3)cc2)cc1 -3.7%
COc1ccc(OCCC(=O)OCC(=O)NCc2ccco2)cc1 16.1%
CC(=O)N1CCn2c3c(c(=O)c4cc(C)ccc42)CCC31 (stereo not given) 4.4%
CCS(=O)(=O)N1CCN(c2cccc(C)c2C)CC1 4.1%
CC1(C)OC(=O)C(=CNn2cnc3ccccc3c2=O)C(=O)O1 -2.6%
O=C1CCC2(C(=O)O)Sc3ccccc3N12 (stereo not given) -5.3%
O=C(O)C1Nc2c(C(=O)N3CCOCC3)cccc2C2C=CCC12 (stereo not given) 28.7%
COc1ccc(C(=O)OCC(=O)c2ccc(C3CCCCC3)cc2)cc1 0.1%
Cc1ccc(Cl)c(OCC(=O)Nc2ccc3c(c2)OCCO3)c1 1.3%
Cc1ccc(O)c(C(=O)c2cnn(-c3ccccc3)c2)c1 -8.5%
CCCCNC(=O)C1C2C=CC3(CN(Cc4ccc(C)cc4)C(=O)C13)O2 (stereo not given) 2.1%
COc1ccc(CN2C(=O)CN(C3CCCCCC3)C(=O)C2c2ccc(F)cc2)cc1 (stereo not given) -2.9%
Cc1ccc(S(=O)(=O)NC2=C(N3CCN(Cc4ccccc4)CC3)C(=O)c3ccccc3C2=O)cc1 12.6%
CC(C)CC(=O)Nc1cccc(-c2nc3ccccc3o2)c1 5.6%
O=CNCCCc1nc2ccccc2n1Cc1cccc2ccccc12 1.8%
COC(=O)C1Sc2[nH]c(=O)sc2C2c3ccccc3OC(=O)C12 (stereo not given) 0%
O=C1c2ccccc2C(=O)C12Cc1ccccc1N1CCN(c3ccccc3)CC12 (stereo not given) -0.1%
Cc1ccc(S(=O)(=O)NNC(=O)C2Cc3c(ccc4ccccc34)O2)cc1 (stereo not given) -1.6%
CCOC(=O)C1=C(O)/C(=C/N(C)C)N=C1C -3.9%
COc1ccc(C2=Nn3c(nnc3-c3ccco3)SC2)cc1 0.6%
O=C(c1ccc(=O)oc1)N1CCOCC1 -16.5%
CN(C)S(=O)(=O)N(CC(=O)Nc1cccc(F)c1)c1ccccc1 9.9%
CCOC(=O)c1sc(/N=C/N(C)C)c(C(=O)OCC)c1C -16.8%
Cc1cc(=O)oc2cc(OCC(=O)N3CCc4ccccc4C3)ccc12 -2.9%
COc1ccc2c(c1)c(=O)oc1cc(OCC(=O)N3CCCC(C)C3)ccc12 (stereo not given) 31.5%
CC(C)(C)n1ncc2c(=O)n(CC(=O)NC3CCCCC3)cnc21 -2.2%
CCn1c(NN)nc2sc3c(c2c1=O)CCC3 -124%
CCS(=O)(=O)C(=C1NCCO1)S(=O)(=O)CC 1.6%
Cc1c(C(=O)Nc2cccc3cccnc23)oc2ccccc12 10.7%
C=CCN1C(=O)CS/C1=N/c1nccs1 1.8%
O=C(CSCc1ccc(Cl)cc1)c1ccco1 16.6%
CC(CC(=O)c1cccs1)CC(=O)c1cccs1 -2.6%
C/C(N)=C(/C#N)C(=O)CSc1nnc(Nc2ccccc2C)s1 4.3%
O=C1CC(=O)C(n2cncn2)C(c2c(F)cccc2Cl)C1 (stereo not given) 1.3%
COC(=O)CSc1nnc(CNS(=O)(=O)c2ccc(Cl)cc2)n1C 8.2%
Cc1c(C(=O)OCC2CCCO2)[nH]c2c1C(=O)CC(c1ccc(N(C)C)cc1)C2 (stereo not given) -1.6%
COC(=O)c1oc2ccc(Br)cc2c1NC(=O)c1ccccc1 -10.4%
CCCn1c(CN2CCN(C(=O)c3ccco3)CC2)nc2c1c(=O)n(C)c(=O)n2C -3.6%
CCC(=O)Nc1ccc2nc(SCC(=O)N3CCCC3)sc2c1 5.1%
Cc1cc(C)cc(OCC(=O)OCC(=O)Nc2ccc(Cl)cn2)c1 -13.6%
Cc1ccc(CC(=O)OCCNC(=O)c2cccnc2)cc1 1.8%
Cc1ccc(CSCCNC(=O)c2ccc(N(C)S(=O)(=O)c3ccccc3)cc2)cc1 0%
